One assay addresses T1, GST-Co-NF-kB (Capsaspora owczarzaki, UniProt F1ARL5 200-546).
T1 sequence: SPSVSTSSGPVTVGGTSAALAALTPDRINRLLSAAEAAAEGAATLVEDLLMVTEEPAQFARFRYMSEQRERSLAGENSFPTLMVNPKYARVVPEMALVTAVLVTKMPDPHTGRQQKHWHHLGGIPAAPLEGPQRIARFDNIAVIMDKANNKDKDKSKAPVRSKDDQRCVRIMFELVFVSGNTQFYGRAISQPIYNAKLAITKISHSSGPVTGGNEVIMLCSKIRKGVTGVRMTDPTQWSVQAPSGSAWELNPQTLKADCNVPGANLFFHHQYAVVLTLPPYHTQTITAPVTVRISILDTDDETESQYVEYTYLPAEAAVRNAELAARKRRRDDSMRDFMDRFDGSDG
As to the kind of experiment: protein-binding microarray (PBM); PBM: ~300 nM protein, 6 mM HEPES pH 7.8, 80 mM KCl, 0.5 mM EDTA, 0.5 mM EGTA, 6% glycerol, 35 ng/ul poly-dIdC, 1% milk, 1 h, room temperature; Ap Aiptasia and Nv Nematostella (sea anemones) / Co Capsaspora / Aq Amphimedon (sponge) / Dm Drosophila / Hu human; RHD is the Rel homology domain; high values mean tight binding. Particulars: dsDNA, one strand shown.
On to “CCGATTAACATCAGGTTTCCCCATGATGTTAATCGGGTCTTGATTCGCTTGACGCTGCTG”, for which the binding signal was found to be 7.88 z-score.

Regarding “CCGATTAACATCAAAAATACCCCTGATGTTAATCGGGTCTTGATTCGCTTGACGCTGCTG”, the binding signal amounted to 6.5 z-score.

The sequence “CCGATTAACATCAGGGGGGACGATGATGTTAATCGGGTCTTGATTCGCTTGACGCTGCTG” returned a binding signal of 5.85 z-score.

With “CCGATTAACATCAGGGGAACCACTGATGTTAATCGGGTCTTGATTCGCTTGACGCTGCTG”, the binding signal came out at 5.2 z-score.

For the sequence “CCGATTAACATCAAAAAACCCCTTGATGTTAATCGGGTCTTGATTCGCTTGACGCTGCTG”, the binding signal was found to be 2.05 z-score.

“CCGATTAACATCAGGGTATTTTATGATGTTAATCGGGTCTTGATTCGCTTGACGCTGCTG” registered a binding signal of 3.22 z-score.

Consider “CCGATTAACATCAAGAACTTCCCTGATGTTAATCGGGTCTTGATTCGCTTGACGCTGCTG”, for which the binding signal turned out to be 2.1 z-score.

For the sequence “CCGATTAACATCACGGGGAATTCTGATGTTAATCGGGTCTTGATTCGCTTGACGCTGCTG”, the binding signal came to 8.83 z-score.

Regarding “CCGATTAACATCAGGGGATTTAATGATGTTAATCGGGTCTTGATTCGCTTGACGCTGCTG”, the binding signal turned out to be 3.58 z-score.

Regarding “CCGATTAACATCAGGGGAATTAATGATGTTAATCGGGTCTTGATTCGCTTGACGCTGCTG”, the binding signal stood at 7.92 z-score.

In turn, “CCGATTAACATCAAATGTCCCCCTGATGTTAATCGGGTCTTGATTCGCTTGACGCTGCTG” had a binding signal of 7.6 z-score.

“CCGATTAACATCAGGAATTCCCCTGATGTTAATCGGGTCTTGATTCGCTTGACGCTGCTG” displayed a binding signal of 7.64 z-score.

In turn, “CCGATTAACATCAAAAACTCCCCTGATGTTAATCGGGTCTTGATTCGCTTGACGCTGCTG” registered a binding signal of 6.91 z-score.

“CCGATTAACATCACACATCCCCCTGATGTTAATCGGGTCTTGATTCGCTTGACGCTGCTG” registered a binding signal of 4.17 z-score.

Sequence “CCGATTAACATCAAGACTTCCCCTGATGTTAATCGGGTCTTGATTCGCTTGACGCTGCTG” showed a binding signal of 5.12 z-score.

In turn, “CCGATTAACATCAGGGGGGTGAATGATGTTAATCGGGTCTTGATTCGCTTGACGCTGCTG” came in with a binding signal of 5.24 z-score.

Regarding “CCGATTAACATCAGGGGGGTAAATGATGTTAATCGGGTCTTGATTCGCTTGACGCTGCTG”, the binding signal worked out at 7.69 z-score.

In the case of “CCGATTAACATCATAAATTCCCATGATGTTAATCGGGTCTTGATTCGCTTGACGCTGCTG”, the binding signal was determined as 3.32 z-score.

“CCGATTAACATCAAATCCCCCCGTGATGTTAATCGGGTCTTGATTCGCTTGACGCTGCTG” gave a binding signal of 7.74 z-score.

“CCGATTAACATCAAATTCCCATGTGATGTTAATCGGGTCTTGATTCGCTTGACGCTGCTG” showed a binding signal of 1.96 z-score.

Regarding “CCGATTAACATCAGGGGGCGGGATGATGTTAATCGGGTCTTGATTCGCTTGACGCTGCTG”, the binding signal is 2.28 z-score.

“CCGATTAACATCAGGAAATTCCCTGATGTTAATCGGGTCTTGATTCGCTTGACGCTGCTG” showed a binding signal of 4.13 z-score.

With “CCGATTAACATCAGGGGGTGGTATGATGTTAATCGGGTCTTGATTCGCTTGACGCTGCTG”, the binding signal is 2.91 z-score.

Sequence “CCGATTAACATCAAAAATTACCCTGATGTTAATCGGGTCTTGATTCGCTTGACGCTGCTG” came in with a binding signal of 4.09 z-score.

For the sequence “CCGATTAACATCACGGGGGATTCTGATGTTAATCGGGTCTTGATTCGCTTGACGCTGCTG”, the binding signal turned out to be 7.06 z-score.

In the case of “CCGATTAACATCAAAGGACCCCCTGATGTTAATCGGGTCTTGATTCGCTTGACGCTGCTG”, the binding signal stood at 2.19 z-score.

“CCGATTAACATCACAGTCCCCCCTGATGTTAATCGGGTCTTGATTCGCTTGACGCTGCTG” displayed a binding signal of 5.62 z-score.

“CCGATTAACATCAAAAAGCCCCCTGATGTTAATCGGGTCTTGATTCGCTTGACGCTGCTG”: the binding signal was determined as 3.86 z-score.

As for “CCGATTAACATCAGAAATATCCCTGATGTTAATCGGGTCTTGATTCGCTTGACGCTGCTG”, the binding signal stood at 1.62 z-score.

The next assay deals with T2, GST-Dm-Relish (Drosophila melanogaster, UniProt Q94527 99-473).
T2 sequence: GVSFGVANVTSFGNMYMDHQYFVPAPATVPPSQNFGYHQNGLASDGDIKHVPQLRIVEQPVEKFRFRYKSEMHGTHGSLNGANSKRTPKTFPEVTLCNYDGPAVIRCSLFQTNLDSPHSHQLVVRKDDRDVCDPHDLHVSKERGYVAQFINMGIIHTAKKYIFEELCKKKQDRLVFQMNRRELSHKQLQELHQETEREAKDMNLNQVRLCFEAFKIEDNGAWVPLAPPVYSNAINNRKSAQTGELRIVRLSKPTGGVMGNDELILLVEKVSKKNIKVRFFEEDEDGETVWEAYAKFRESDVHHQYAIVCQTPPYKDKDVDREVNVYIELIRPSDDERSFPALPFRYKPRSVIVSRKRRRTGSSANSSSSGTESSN
The description is as above. Particulars: dsDNA, one strand shown.
Sequence “CCGATTAACATCAGGGGAACGCATGATGTTAATCGGGTCTTGATTCGCTTGACGCTGCTG” returned a binding signal of 2.68 z-score.

With “CCGATTAACATCAGGGGGCTATATGATGTTAATCGGGTCTTGATTCGCTTGACGCTGCTG”, the binding signal is 2.75 z-score.

The sequence “CCGATTAACATCAAATTTCCCAGTGATGTTAATCGGGTCTTGATTCGCTTGACGCTGCTG” returned a binding signal of 2.71 z-score.

Consider “CCGATTAACATCAAAAAATCCCATGATGTTAATCGGGTCTTGATTCGCTTGACGCTGCTG”, for which the binding signal is 8.41 z-score.

Regarding “CCGATTAACATCAAAAATCCCAATGATGTTAATCGGGTCTTGATTCGCTTGACGCTGCTG”, the binding signal came to 6.98 z-score.

The sequence “CCGATTAACATCAAAAAAACCCCTGATGTTAATCGGGTCTTGATTCGCTTGACGCTGCTG” had a binding signal of 9.78 z-score.

Regarding “CCGATTAACATCAGGGAATTTACTGATGTTAATCGGGTCTTGATTCGCTTGACGCTGCTG”, the binding signal turned out to be 6.87 z-score.

With “CCGATTAACATCAAGGGGGTACTTGATGTTAATCGGGTCTTGATTCGCTTGACGCTGCTG”, the binding signal came out at 2.88 z-score.

The sequence “CCGATTAACATCAGGGGAGGGAATGATGTTAATCGGGTCTTGATTCGCTTGACGCTGCTG” had a binding signal of 2.13 z-score.

“CCGATTAACATCAGGGGATACACTGATGTTAATCGGGTCTTGATTCGCTTGACGCTGCTG” showed a binding signal of 5.84 z-score.

“CCGATTAACATCAAGGGGGGGTGTGATGTTAATCGGGTCTTGATTCGCTTGACGCTGCTG” had a binding signal of 4.4 z-score.

The sequence “CCGATTAACATCAGGTTTCCCCATGATGTTAATCGGGTCTTGATTCGCTTGACGCTGCTG” yielded a binding signal of 4.69 z-score.

“CCGATTAACATCAAAAATACCCCTGATGTTAATCGGGTCTTGATTCGCTTGACGCTGCTG” yielded a binding signal of 7.71 z-score.

As for “CCGATTAACATCAGGGGGGACGATGATGTTAATCGGGTCTTGATTCGCTTGACGCTGCTG”, the binding signal was determined as 3.77 z-score.

“CCGATTAACATCAGGGGAACCACTGATGTTAATCGGGTCTTGATTCGCTTGACGCTGCTG”: the binding signal is 10.4 z-score.

“CCGATTAACATCAAAAAACCCCTTGATGTTAATCGGGTCTTGATTCGCTTGACGCTGCTG”: the binding signal was 8.96 z-score.

“CCGATTAACATCAGGGTATTTTATGATGTTAATCGGGTCTTGATTCGCTTGACGCTGCTG” came in with a binding signal of 5.65 z-score.

Regarding “CCGATTAACATCAAGAACTTCCCTGATGTTAATCGGGTCTTGATTCGCTTGACGCTGCTG”, the binding signal worked out at 2.86 z-score.

Take “CCGATTAACATCACGGGGAATTCTGATGTTAATCGGGTCTTGATTCGCTTGACGCTGCTG”: the binding signal was 8.15 z-score.

As for “CCGATTAACATCAGGGGATTTAATGATGTTAATCGGGTCTTGATTCGCTTGACGCTGCTG”, the binding signal came out at 7.98 z-score.

“CCGATTAACATCAGGGGAATTAATGATGTTAATCGGGTCTTGATTCGCTTGACGCTGCTG” showed a binding signal of 7.21 z-score.

For the sequence “CCGATTAACATCAAATGTCCCCCTGATGTTAATCGGGTCTTGATTCGCTTGACGCTGCTG”, the binding signal amounted to 5.11 z-score.

“CCGATTAACATCAGGAATTCCCCTGATGTTAATCGGGTCTTGATTCGCTTGACGCTGCTG”: the binding signal worked out at 9.99 z-score.

“CCGATTAACATCAAAAACTCCCCTGATGTTAATCGGGTCTTGATTCGCTTGACGCTGCTG”: the binding signal stood at 8.62 z-score.

“CCGATTAACATCACACATCCCCCTGATGTTAATCGGGTCTTGATTCGCTTGACGCTGCTG” yielded a binding signal of 3.19 z-score.

“CCGATTAACATCAAGACTTCCCCTGATGTTAATCGGGTCTTGATTCGCTTGACGCTGCTG” came in with a binding signal of 7.71 z-score.

Sequence “CCGATTAACATCAGGGGGGTGAATGATGTTAATCGGGTCTTGATTCGCTTGACGCTGCTG” registered a binding signal of 4.14 z-score.

In turn, “CCGATTAACATCAGGGGGGTAAATGATGTTAATCGGGTCTTGATTCGCTTGACGCTGCTG” gave a binding signal of 4.17 z-score.

Sequence “CCGATTAACATCATAAATTCCCATGATGTTAATCGGGTCTTGATTCGCTTGACGCTGCTG” came in with a binding signal of 5.06 z-score.

As to “CCGATTAACATCAAATCCCCCCGTGATGTTAATCGGGTCTTGATTCGCTTGACGCTGCTG”, the binding signal stood at 8.05 z-score.

“CCGATTAACATCAAATTCCCATGTGATGTTAATCGGGTCTTGATTCGCTTGACGCTGCTG” gave a binding signal of 3.99 z-score.

“CCGATTAACATCAGGGGGCGGGATGATGTTAATCGGGTCTTGATTCGCTTGACGCTGCTG” returned a binding signal of 3.49 z-score.

With “CCGATTAACATCAGGAAATTCCCTGATGTTAATCGGGTCTTGATTCGCTTGACGCTGCTG”, the binding signal turned out to be 6.79 z-score.

As for “CCGATTAACATCAGGGGGTGGTATGATGTTAATCGGGTCTTGATTCGCTTGACGCTGCTG”, the binding signal is 2.01 z-score.

As for “CCGATTAACATCAAAAATTACCCTGATGTTAATCGGGTCTTGATTCGCTTGACGCTGCTG”, the binding signal was 6.42 z-score.

Sequence “CCGATTAACATCACGGGGGATTCTGATGTTAATCGGGTCTTGATTCGCTTGACGCTGCTG” had a binding signal of 7.96 z-score.

“CCGATTAACATCAAAGGACCCCCTGATGTTAATCGGGTCTTGATTCGCTTGACGCTGCTG” gave a binding signal of 4.18 z-score.

With “CCGATTAACATCACAGTCCCCCCTGATGTTAATCGGGTCTTGATTCGCTTGACGCTGCTG”, the binding signal was found to be 4.6 z-score.

Regarding “CCGATTAACATCAAAAAGCCCCCTGATGTTAATCGGGTCTTGATTCGCTTGACGCTGCTG”, the binding signal turned out to be 9.41 z-score.

Sequence “CCGATTAACATCAGAAATATCCCTGATGTTAATCGGGTCTTGATTCGCTTGACGCTGCTG” came in with a binding signal of 3.52 z-score.

These data come from PMC5700166.
